ATXN viability: Viability Counterscreen for Primary qHTS for Inhibitors of ATXN expression. 400,000 compounds, 0.49% hits. Potency, µM (highest dose often 56.7 µM), actives largely listed as cytotoxic. AID 651635, 2014. S2 cells (HEK-293 line with an ATXN2-luciferase reporter) viability, CellTiter-Fluor protease fluorescence, 24 h; note: potency is the fitted concentration of half-maximal effect; nearly all actives have a fitted effect of over 40% in size
IL1B secr inh: qHTS for Inhibitors of Inflammasome Signaling: IL-1-beta AlphaLISA Primary Screen; activity change, % at 57.5 µM; AID 743279, 2014; THP-1 LPS/ATP IL-1B secretion, AlphaLISA, 16 h; hits give low values; 360,000 compounds, 4.7% hits; in the data active = activity change below about -50%; inconclusive = mostly about -30% to -49%; note: % is set by controls: 0 for no effect and ±100 for the full control effect
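THP-1 cells pretreated 1 hr with compounds (up to 57.5 uM final), then stimulated with LPS (250 ng/mL final) plus ATP (1.25 mM final); secreted IL-1B measured by AlphaLISA after 16 hr, decreased signal indicating inhibition.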
HepG2 viability: qHTS for Inhibitors of TGF-b: Cytotox Counterscreen; HepG2 CAGA-GFP viability, ATP luminescence, 18 h; Potency, µM (highest dose often 46.1 µM), inactives show top-dose activity change, negative = cytotoxicity, hits mostly cytotoxic; 410,000 compounds, 0.76% hits; note: potency is the fitted concentration of half-maximal effect
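HepG2 CAGA-GFP cells (1000/well, DMEM with 1% FBS) received compound, then TGF-beta at 500 pg/mL final, and were incubated 18 hours at 37 degrees C. Viability was read by CellTiter-Glo luminescence. Media-only wells were set as complete cell-killing and DMSO as no toxicity.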
ATXN2 expr inh: Primary qHTS for Inhibitors of ATXN expression | HEK-293 ATXN2-luciferase reporter, luminescence, 24 h | Potency, µM (titrated, usually from 57 µM), inactives show at the top dose activity change, negative = inhibition, actives largely listed as inhibitors | 360,000 compounds, 0.72% hits | AID 1745845, 2022; note: potency is the fitted concentration of half-maximal effect; % is set by controls: 0 for no effect and ±100 for the full control effect; nearly all actives have a fitted effect of over 55% in size
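ATXN2-luciferase reporter cells (luciferase flanked by upstream and downstream ATXN2 gene portions) were treated 24 h at 37 °C with compounds at up to 57 uM. SteadyGlo luminescence gave expression; GF-AFC fluorescence gave viability.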
TGFb SMAD3 inh: qHTS for Inhibitors of TGF-b | Potency, µM (highest dose often 46.1 µM), inactives show at the top dose activity, negative = inhibition, most hits filed as inhibitors | 410,000 compounds, 1.2% hits | HepG2 CAGA-GFP TGF-b/SMAD3 reporter, GFP fluorescence, 18 h; TGF-beta stimulated, 500 pg/mL final; note: potency is the fitted concentration of half-maximal effect; % is set by controls: 0 for no effect and ±100 for the full control effect; nearly all actives have a fitted effect of over 65% in size
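GFP signal (ex488/em500-530) from TGF-beta-stimulated HEPG2 CAGA-GFP cells, 500 pg/mL final, 18 h at 37 degrees C in DMEM plus 1% FBS, normalized to unstimulated and DMSO-stimulated controls.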
Starred values were filed as active, the others as inactive. Most compounds without a hit are left out; they make up all but 5.7% or so of the library. Unless noted, calls come from the whole dose curve; as a rule, active = well fitted curve in the direction sought with a large enough effect; inconclusive = small, poorly fitted or top-dose-only effect, or another doubt; inactive = no such curve, though single readings can be large; an effect the other way counts as inactive or inconclusive.

`CN(C)C(=O)c1ccc(N=Nc2c(O)c3ccccc3[nH]c2=O)cc1` gave ATXN viability inconclusive, IL1B secr inh -22, HepG2 viability 11µM*, ATXN2 expr inh -34% and TGFb SMAD3 inh 15%.
`COc1ccc(/C=c2\[nH]c(=O)/c(=C/c3ccc(OC)cc3)[nH]c2=O)cc1` gave HepG2 viability -31% and TGFb SMAD3 inh inconclusive.
For CCCn1c(=N)n(CC(O)COc2cccc(C)c2)c2ccccc21 (stereo unspecified) the results were ATXN viability inconclusive, IL1B secr inh inconclusive, HepG2 viability -55%, ATXN2 expr inh inconclusive and TGFb SMAD3 inh -1%.
For CCN(CC)CCN1C(=O)/C(=C\c2ccc(Cl)c([N+](=O)[O-])c2)SC1=Nc1ccc(OC)cc1 the results were IL1B secr inh -99*, HepG2 viability 20µM*, ATXN2 expr inh 32µM* and TGFb SMAD3 inh inconclusive.
Cn1nc([N+](=O)[O-])c(C(C#N)c2ccccn2)c(Cl)c1=O (stereo unspecified) was read as ATXN viability inconclusive, IL1B secr inh -102*, HepG2 viability 13µM* and TGFb SMAD3 inh inconclusive.
`CCc1ccc(/C=C/C(=O)c2ccc(N3CCOCC3)cc2)cc1` gave ATXN viability inactive, IL1B secr inh -89*, HepG2 viability -26%, ATXN2 expr inh 5% and TGFb SMAD3 inh -9%.
COc1ccc(NS(=O)(=O)c2cccc(C(=O)NC3CCN(Cc4ccccc4)CC3)c2)cc1 was read as ATXN viability inactive, IL1B secr inh -70*, HepG2 viability -36%, ATXN2 expr inh -23% and TGFb SMAD3 inh inconclusive.
Cc1ccc(CNC(=O)CCNS(=O)(=O)c2ccc(C)cc2)cc1 was read as ATXN viability inactive, IL1B secr inh -5, HepG2 viability -6%, ATXN2 expr inh 3% and TGFb SMAD3 inh -5%.
For Cc1cc(C)c(S(=O)(=O)/N=C2\C=C(NS(=O)(=O)c3ccccc3)C(=O)c3ccccc32)c(C)c1 the results were ATXN viability inconclusive, IL1B secr inh 30, HepG2 viability 0%, ATXN2 expr inh -5% and TGFb SMAD3 inh -1%.
Screening COc1ccccc1NC(=O)CSc1nnc(NC(=O)NC2CCCCC2)s1 returned HepG2 viability -17% and TGFb SMAD3 inh 18µM*.
CC(C)(C)c1ccc(C(=O)Nc2nnc(SCC(=O)NCC3CCCO3)s2)cc1 (stereo unspecified) was read as ATXN viability inactive, IL1B secr inh 21, HepG2 viability -7%, ATXN2 expr inh 16µM* and TGFb SMAD3 inh -3%.
O=c1[nH]cnc2c1ncn2[C@H]1C[C@H](O)[C@@H](CO)O1 was read as HepG2 viability -2% and TGFb SMAD3 inh 0%.
CCCN1CCC(N(CCc2ccccc2)Cc2ccccc2)CC1 was read as ATXN viability inactive, IL1B secr inh -13, HepG2 viability -19% and TGFb SMAD3 inh -9%.
CCOC(=O)c1sc2nc(OCc3cccnc3)cc(C)c2c1N was read as ATXN viability inactive, IL1B secr inh -50* and ATXN2 expr inh 1%.
Screening COc1cccc(CNC(=O)CN2CCC(c3nc4ccc(C)cc4[nH]3)CC2)c1 returned ATXN viability inactive, IL1B secr inh -61*, HepG2 viability -42%, ATXN2 expr inh -5% and TGFb SMAD3 inh -4%.
For CSc1ncc(C(=O)N2CCN(c3cccc(C(F)(F)F)c3)CC2)c(C)n1 the results were ATXN viability inactive, HepG2 viability -3%, ATXN2 expr inh -20% and TGFb SMAD3 inh -6%.
COCC(C)Nc1ncnc2c1cnn2-c1ccc(Cl)cc1 (stereo unspecified) was read as ATXN viability inactive, IL1B secr inh -57*, HepG2 viability -28%, ATXN2 expr inh 81% and TGFb SMAD3 inh 1%.
Screening Cc1cc(OCC(O)CN2CCc3ccccc3C2)ccc1Cl (stereo unspecified) returned ATXN viability inactive, IL1B secr inh -62*, HepG2 viability -39%, ATXN2 expr inh -16% and TGFb SMAD3 inh inconclusive.
`c1ccc(-c2csc3ncnc(Sc4nnnn4-c4ccccc4)c23)cc1` gave HepG2 viability -85% and TGFb SMAD3 inh 11µM*.

Screening data as filed in PubChem.
